# Where “and” joins values, the source holds several entries; their conditions need not be identical. Identical values can stand only once. Inconclusive results are not listed. Where a call stands in place of a potency, no number is given. Calls of active or inactive are those of the source. Calls come from the whole dose curve; as a rule, active = well fitted inhibition curve with a large enough effect; inconclusive = small, poorly fitted or top-dose-only effect; inactive = flat fitted curve, though single readings scatter.
# Experiment: Primary qHTS for inhibitors of nuclear receptor binding SET domain protein 2 (NSD2) in an isogenic RCH-ACV NSD2 p.E1099K mutant (9B) (AID 1645876); note: nearly all actives have a fitted effect of over 70% in size
# Conditions: RCH-ACV (leukaemia line) NSD2 E1099K (9B) viability, CellTiter-Glo, 72 h; series mostly up to 44.9 µM
# Potency is the fitted concentration of half-maximal effect.
row,Compound,Potency
1,C[C@]12CC[C@@H]3c4ccc(O)cc4CC[C@H]3[C@@H]1C[C@@H](O)[C@@H]2O,inactive
2,COc1cccc(OC)c1C(=O)N[C@@H]1C(=O)N2[C@@H]1SC(C)(C)[C@@H]2C(=O)O,inactive
3,CC(=O)Nc1c(I)cc(I)c(C(=O)O)c1I,inactive
4,CCOC(=O)c1cccc(N)c1,inactive
5,CCN(CC)C(=O)N1CCN(C)CC1,inactive
6,Cc1c(C(N)=O)cc([N+](=O)[O-])cc1[N+](=O)[O-],inactive
7,OCc1ccccc1O,inactive
8,N[C@@H](CCC(=O)N[C@@H](CS)C(=O)NCC(=O)O)C(=O)O,inactive
9,C#C[C@]1(O)CC[C@H]2[C@@H]3CCc4cc(OC5CCCC5)ccc4[C@H]3CC[C@@]21C,inactive
10,CC1(C)OC[C@@H](COC(=O)CCc2ccc(OC[C@@H](O)CNCCNC(=O)N3CCOCC3)cc2)O1,inactive
11,CC1(C)O[C@@H]2[C@@H](CO[C@@]3(COS(N)(=O)=O)OC(C)(C)O[C@@H]23)O1,inactive
12,Cc1nc2n(c(=O)c1CCN1CCC(c3noc4cc(F)ccc34)CC1)CCC[C@H]2O,inactive
13,CCC(=O)c1c(O)cc(O)cc1O,inactive
14,CCCCCC=CCC=CCCCCCCCC(=O)OCC,23.7 µM (active)
15,CN(C)/N=N/c1nc[nH]c1C(N)=O,inactive
16,CCCCc1nc(Cl)c(CO)n1Cc1ccc(-c2ccccc2-c2nn[nH]n2)cc1,inactive
17,COc1cccc2c1C(=O)c1c(O)c3c(c(O)c1C2=O)C[C@@](O)(C(=O)CO)C[C@@H]3O[C@H]1C[C@H](N)[C@H](O)[C@H](C)O1,188 nM (active) and 33.2 nM (active)
